# Compounds with a hit are over-represented: about 6.6% of the library has one in this group of screens.
# HT1080NT lethal: kills 2HG-producing HT-1080-NT fibrosarcoma cells. HT-1080-NT fibrosarcoma viability, CellTiter-Glo ATP luminescence, 48 h. Potency, µM (top dose mostly 46.1 µM), inactives show top-dose activity, negative = less viability, actives largely listed as cytotoxic. actives 1.6% (n = 360,000). AID 686970;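 further: NT is the 2HG producing partner of a matched IDH1 knockdown line; 0% = DMSO-treated cells and -100% = media-only wells without cells; nearly all actives have a fitted effect of over 55% in size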
#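 Toxicity toward the 2HG-producing NT line was scored as %Activity, normalised to DMSO and no-cell wells, from CellTiter-Glo luminescence after 48 hours' treatment.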
# KB-V1 cytotox: kills drug-selected multidrug resistant KB-V1 cells. KB-V1 MDR cells viability, CellTiter-Glo, 72 h. Potency, µM (titrated, usually from 46.1 µM), actives largely listed as cytotoxic. actives 3.4% (n = 400,000); further: on the % scale 0 is the no-effect control and ±100 the full control effect; nearly all actives have a fitted effect of over 60% in size
#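 Cells of the MDR subline KB-V1 are plated, dosed with compound at multiple concentrations, and incubated 72 h at 37 degrees C; CellTiter-Glo is then added and luminescence read after 10 min.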
# TGFb SMAD3 inh: blocks TGF-b signaling; AID 588855; Potency, µM (series often up to 46.1 µM), inactives show top-dose activity, negative = inhibition, actives largely listed as inhibitors; HepG2 CAGA-GFP TGF-b/SMAD3 reporter, GFP fluorescence, 18 h; TGF-beta stimulated, 500 pg/mL final; actives 1.2% (n = 410,000); further: on the % scale 0 is the no-effect control and ±100 the full control effect; nearly all actives have a fitted effect of over 65% in size
#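 Inhibition of TGF-beta-driven CAGA-GFP reporter expression in HEPG2 cells is measured by cellular GFP fluorescence after 18 h stimulation with 500 pg/mL recombinant TGF-beta in 1% FBS medium at 37 degrees C.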
# HepG2 tox: kills HepG2 cells in TGF-b inhibitor counter-screen; HepG2 CAGA-GFP viability, ATP luminescence, 18 h; Potency, µM (top dose mostly 46.1 µM), for the others: at the top dose activity change, negative = cytotoxicity, usual class: cytotoxic; actives 0.76% (n = 410,000); AID 588856
#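 HepG2 CAGA-GFP cells (1000/well, DMEM with 1% FBS) received compound, then TGF-beta at 500 pg/mL final, and were incubated 18 hours at 37 degrees C. Viability was read by CellTiter-Glo luminescence. Media-only wells were set as complete cell-killing and DMSO as no toxicity.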
# KB-3-1 cytotox: KB-3-1 parental cell cytotoxicity. Potency, µM (titrated, usually from 46.1 µM), most hits filed as cytotoxic. KB-3-1 viability, CellTiter-Glo ATP luminescence, 72 h. actives 1.4% (n = 400,000); further: on the % scale 0 is the no-effect control and ±100 the full control effect; nearly all actives have a fitted effect of over 60% in size
#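 72 h, 37 °C compound treatment of KB-3-1 parental cells; CellTiter-Glo added, 10 min, luminescence read. Data corrected against DMSO-only plates and normalized before curve fitting.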
# HT1080 IDH1KD tx: toxicity to HT-1080 IDH1 knockdown cells (counter line); actives 2% (n = 360,000); Potency, µM (doses to about 46.1 µM), without a hit: at the top dose activity, negative = toxicity, usual class: cytotoxic; HT-1080 IDH1 knockdown viability, ATP luminescence, 48 h;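 further: 0% = DMSO wells and -100% = cell-free medium wells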
#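 IDH1KD HT-1080 cells, 750/well, RPMI + 5% FBS; compound pinned after 2 h settling; 48 h, 37 °C; CellTiter-Glo luminescence; % activity normalised to DMSO and no-cell wells; curves fitted, classed by r2 and efficacy.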
# * = called active by the depositor; i = inactive; ? = inconclusive; . = not tested or not shown; ! = a repeat was not active. The call rests on the fitted dose curve; in most records, active means well fitted curve in the direction sought with a large enough effect; inconclusive means small, poorly fitted or top-dose-only effect, or another doubt; inactive means no such curve, though single readings can be large; an effect the other way counts as inactive or inconclusive. Potency means the concentration at half of the fitted maximal effect.
SMILES,HT1080NT lethal,KB-V1 cytotox,TGFb SMAD3 inh,HepG2 tox,KB-3-1 cytotox,HT1080 IDH1KD tx
Clc1ccc(-c2csc3ncnc(Cl)c23)cc1,-9.7%,i,-2.4%,-1.0%,i,-6.6%
CCCCC(=O)NC(c1ccccc1OC)c1ccc2cccnc2c1O (stereo not drawn),?,?,?,-8.1%,6.51µM*,2.59µM*
CCCS(=O)(=O)NCCc1csc2nc(-c3ccc(OC)cc3)nn12,.,.,-9.2%,-4.9%,.,.
CN1C(C(=O)c2ccccc2)=C(NC(=O)c2ccccc2Br)c2ccccc2S1(=O)=O,.,.,-11.8%,-19.5%,.,.
C/C(=N\NC(=O)CSCc1ccc([N+](=O)[O-])cc1)c1ccccc1,-2.5%,?,-2.1%,32.3%,i,-0.1%
Cc1cccc(NC(=S)N(Cc2cccs2)Cc2cc3cc(C)cc(C)c3[nH]c2=O)c1,4.6%,20.6µM*,-1.8%,-2.5%,?,3.8%
O=C(Nc1ccccc1)[C@@H]1CC=C[C@@H]2CCN(C3CC3)C(=O)[C@@H]21,.,i,1.0%,3.5%,i,.
N#C/C(=C\c1cccn1-c1ccccc1)C(=O)NC1CCCCC1,5.8%,4.61µM*,10.1%,5.5%,5.8µM*,13.1%
COc1ccccc1NC(=O)CN(Cc1ccco1)C(=O)c1ccc(-n2nc(C)cc2C)cc1,7.4%,2.06µM*,6.9%,4.2%,i,2.3%
O=C(Nc1nnc(COc2ccc(Cl)cc2)s1)c1ccc([N+](=O)[O-])cc1,16.3%,?,2.3%,7.6%,i,20.8%
CN(C)c1nc(C(=O)Nc2ccccc2)nc(N(C)C)n1,-2.7%,i,-12.7%,-7.3%,i,-2.5%
Cc1cc(C)c(Cn2c(=O)n(CCCC(=O)NCc3ccc4c(c3)OCO4)c(=O)c3sccc32)c(C)c1,.,.,-16.3%,2.7%,.,.
Cc1ccc(C2C(=O)N(C3CCCC3)CC(=O)N2C2CCCCC2)cc1 (stereo not drawn),-7.2%,2.91µM*,6.0%,-16.7%,i,-7.9%
Fc1ccc(-c2nn(-c3ccccc3)cc2CNCc2ccccc2)cc1,20.6µM*,i,?,-106.5%,?,23.1µM*
CC1(Oc2ccc3ccccc3c2)CCN(Cc2ccc(OC(F)(F)F)cc2)C1 (stereo not drawn),17.2%,i,0.2%,-5.7%,i,16.4%
CCc1nc2c(OCc3cc(Cl)cc(Cl)c3)cccn2c1N(C)C(=O)c1ccccc1F,18.4µM*,?,?,-38.1%,i,?
Cc1ccc(-c2cc(C(=O)Nc3cc(C)on3)c3ccccc3n2)cc1,-0.1%,i,-0.1%,1.2%,i,-2.3%
Cc1cc(C(=O)N/N=C/c2ccncc2)c(C)o1,-15.4%,i,-1.1%,-26.2%,i,-22.5%
Cc1ccc(Cn2c(C)c3cnn(CC(=O)NCCc4ccc(Cl)cc4)c(=O)c3c2C)cc1,.,i,7.5%,0.5%,i,.
CC1(C(=O)NCc2ccc(Cl)cc2)CCN1C(=O)Cc1ccc(Cl)cc1Cl (stereo not drawn),-15.2%,i,-23.5%,-21.9%,i,-16.6%
CCn1c2ccc(C)cc2c2nnc(NN)nc21,-4.6%,?,14.1µM*,-29.6%,i,-16.7%
Cc1ccc(-n2[nH]c(C)c(/C=N/c3ccccn3)c2=O)cc1,7.08µM*,i,-14.6%,10µM*,?,?
CN(C)c1nc(SCCOC(=O)Nc2ccccc2)nc(N(C)C)n1,0.5%,14.6µM*,-34.1%,-30.1%,i,1.9%
CCn1cc(C(=O)NCc2cccc(F)c2)c(=O)c2cc(F)c(N3CCN(C(=O)c4ccco4)CC3)cc21,13µM*,?,1.3%,0.9%,?,23.1µM*
CCc1nc2ccc(C(=O)NC(C)(C)C)cn2c1N(CC)Cc1cccc(Br)c1,?,20.6µM*,?,-41.9%,?,?
SMILES,HT1080NT lethal,KB-V1 cytotox,TGFb SMAD3 inh,HepG2 tox,KB-3-1 cytotox,HT1080 IDH1KD tx
O=C(COC(=O)c1cccc2c1C(=O)c1ccccc1C2=O)NC1CCCCC1,?,20.6µM*,?,-8.5%,i,?
COc1ccc(CCN(C)CC(O)COC(c2ccc(F)cc2)c2ccc(F)cc2)cc1OC (stereo not drawn),23.1µM*,?,-110.1%,-93.4%,?,?
O=C(Nc1ccc(N2CCCC2)cc1)c1ccc(Br)o1,5.7%,i,-1.1%,-0.5%,i,11.9%
O=C1c2ccccc2C(=O)N1CCCc1c[nH]c2ccc(Cl)cc12,-0.8%,20.6µM*,0.0%,-3.4%,?,-29.3%
COc1cc(C(=O)OCC(C)=O)cc(NC(=O)c2ccco2)c1OC,10.4%,i,5.0%,-1.6%,i,2.4%
CC(NC(=O)CN1C(=O)NC2(CCCCCCC2)C1=O)c1ccccc1 (stereo not drawn),6.7%,23.1µM*,?,5.2%,i,14.2%
O=C(CCCn1c(=O)c2cccn2c2ccccc21)Nc1cccc(Cl)c1,.,.,.,-37.2%,.,.
CSc1nc2cc(S(=O)(=O)N3CCOCC3)ccc2s1,-1.5%,i,-1.9%,-4.1%,?,-20.6%
N#CC1=C(N)OC2=C(CCc3ccccc32)C1c1ccccc1Cl (stereo not drawn),7.31µM*,4.61µM*,0.0%,-102.3%,?,4.61µM*
O=C(Nc1cccc2ccccc12)c1ccc([N+](=O)[O-])o1,?,?,?,-127.6%,?,13µM*
COc1ccc(NC(=O)Cn2nnc(-c3ccccc3NC(=O)c3cccs3)n2)cc1,?,i,-11.9%,-2.6%,?,?
Cc1cccc(-c2nc3c(C#N)c[nH]n3c2NC2CCCCC2)c1,.,i,-5.8%,-11.0%,i,.
O=C(c1ccc2ccccc2c1)N1CCN(c2ccc(C(F)(F)F)cn2)CC1,-15.0%,i,8.0%,-9.9%,i,-19.0%
COC(=O)C1=C(C)N(Cc2ccccc2)C(=NCc2cccc(C(F)(F)F)c2)N[C@H]1c1cccc(C(F)(F)F)c1,?,?,10µM*,17.8µM*,?,?

# Screening data: PubChem BioAssay, National Center for Advancing Translational Sciences (NCATS)
